Assay results as given in PubChem BioAssay (NCATS).
Results filed as inconclusive are left out. Activity calls are given as the source filed them. Unless noted, calls follow the shape of the dose curve; as a rule, active = well fitted curve in the direction sought with a large enough effect; inconclusive = small, poorly fitted or top-dose-only effect, or another doubt; inactive = no such curve, though single readings can be large; an effect the other way counts as inactive or inconclusive.

Tests used:
[1] = test system: Zika virus NS2B-NS3 protease (unlinked complex); test: Primary screen GU Rhodamine qHTS for Zika virus inhibitors: Unlinked NS2B-NS3 protease assay (AID 1347159); also: % is scaled to controls: 0 for no effect and ±100 for the full control effect; nearly all actives have a fitted effect of over 60% in size
Summary of the method: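 Compounds, tested up to 114 microM, were incubated for 15 minutes with 25 nM unlinked NS2B-NS3 protease at pH 8.0. Cleavage of 1.5 microM Rhodamine110 substrate was then followed by fluorescence for 15 minutes.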

[2] = molecular target: Cytochrome P450 2C9 (Homo sapiens) (UniProt P11712); test: Cytochrome P450 family 2 subfamily C member 9 (CYP2C9) small molecule antagonists: luciferase biochemical (cell-free) qHTS assay (AID 1645842; active = well fitted curve in the direction sought with a large enough effect in the repeat runs; an effect the other way counts as inactive or inconclusive; also: potency is read from the fitted curve at half-maximal effect; nearly all actives have a fitted effect of over 55% in size)
Cytochrome P450 2C9 (Homo sapiens), sequence (P11712 whole entry, looked up): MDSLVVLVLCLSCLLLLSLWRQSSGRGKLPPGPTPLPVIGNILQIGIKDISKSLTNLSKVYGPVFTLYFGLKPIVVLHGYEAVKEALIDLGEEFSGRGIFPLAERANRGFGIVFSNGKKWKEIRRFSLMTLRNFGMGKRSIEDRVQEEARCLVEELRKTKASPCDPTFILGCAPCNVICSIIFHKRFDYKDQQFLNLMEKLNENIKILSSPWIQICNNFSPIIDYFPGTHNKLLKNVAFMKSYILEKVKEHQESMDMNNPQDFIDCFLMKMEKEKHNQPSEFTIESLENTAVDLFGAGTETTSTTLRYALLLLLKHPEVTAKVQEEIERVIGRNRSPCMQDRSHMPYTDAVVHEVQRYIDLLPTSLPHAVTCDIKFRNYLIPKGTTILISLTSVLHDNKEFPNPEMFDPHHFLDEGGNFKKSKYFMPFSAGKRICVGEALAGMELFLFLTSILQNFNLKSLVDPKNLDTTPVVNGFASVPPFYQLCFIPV
Summary of the method: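 Luminescence, after 20 min with luciferin detection reagent, reflected CYP2C9 turnover during a 1 h NADPH-driven reaction at 37C. Enzyme-substrate mix contained 0.4% bovine serum albumin and was preincubated with compound 10 min at room temperature.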

[3] = qHTS drug screen for cell cycle checkpoint inhibitors in PARPi-resistant BRCA-mutant ovarian cancer cell lines. (AID 1963452; calls by dose curve; also: potency is read from the fitted curve at half-maximal effect); settings: PEO1/OlaR viability, CellTiter-Glo luminescence, 96 h; for Z-AUC: stronger effect = lower value
Summary of the method: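 PEO1, PEO4 and PEO1/OlaR ovarian cancer cells, 600 per well, exposed 96 h at 37C to a dilution series. Viability read by CellTiter-Glo luminescence, normalized to DMSO and empty wells; activity summarized as Z-AUC.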

CRL-7250 = normal cell line; test: Cytotoxic Profiling of Annotated Libraries Using Quantitative High-Throughput Screening (AID 1296008); settings: Five cell lines viability, CellTiter-Glo ATP luminescence, 48-72 h; max response: stronger effect = lower value; also: nearly all actives have a fitted effect of over 60% in size; also: potency is read from the fitted curve at half-maximal effect; as to max response: % is scaled to controls: 0 for no effect and ±100 for the full control effect
Summary of the method: (§1)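 Cytotoxicity was measured as CellTiter-Glo ATP luminescence, read after 10 min at room temperature. Compound treatment of the cells lasted 48 or 72 hr at 37 degrees Celsius in a qHTS format.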

HaCat [4] = test: as above; settings: Five cell lines viability, CellTiter-Glo ATP luminescence, 48-72 h; max response: stronger effect = lower value
Summary of the method: as §1

HACAT [5] = test: qHTS assay to identify novel small-molecules to repurpose for Merkel cell carcinoma treatment (AID 1296009); settings: MCC and control cell lines, CellTiter-Glo viability, 72 h; at 44.8 µM (top of the series) unless noted; also: nearly all actives have a fitted effect of over 60% in size
Summary of the method: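 After compound transfer in DMSO, plates were kept 72 hr at 37 degree celsius. Luminescent ATP signal from CellTiter-Glo served as viability measure, normalized against DMSO and no-cell controls.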

PA-1 = test: Primary qHTS to identify gynecologic anti-cancer compounds using libraries of approved drugs and bioactive compounds (AID 1345084); settings: Gynecologic cancer cell panel viability, ATPlite luminescence, 48 h; series mostly up to 57.5 µM; also: nearly all actives have a fitted effect of over 55% in size; also: potency is read from the fitted curve at half-maximal effect
Summary of the method: (§2)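 Five-concentration response, 48 h; readout is ATP-driven luciferase luminescence.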

[6] = Confirmatory screen NINDS Rhodamine qHTS for Zika virus inhibitors (AID 1347161)
Summary of the method: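 Single-chain NS2B-NS3 protease, 25 nM, pH 8.0; compounds preincubated 15 min. Activity: Rhodamine110 release from 1.5 microM substrate over 15 min, room temperature, data fitted to 4-parameter Hill.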

[7] = Tertiary RLuc qRT-PCR qHTS assay for Zika virus inhibitors (AID 1347169); also: potency is read from the fitted curve at half-maximal effect; nearly all actives have a fitted effect of over 55% in size
Summary of the method: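 Vero, 1,000 cells/well, o/n 37 C; cpd pinned in DMSO; ZIKV-RLuc Cambodian, MOI 1-2, 48-72 h 37 C; live-cell RLuc substrate, lum read at 1-1.5 h.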

[8] = qHTS assay to identify inhibitors of the type 1 interferon - major histocompatibility complex class I in skeletal muscle: Counter screen cell viability and HiBit confirmation (AID 1347412); settings: iHSKM muscle cells + IFN-b, HiBiT or CellTiter-Glo, 24 h; also: nearly all actives have a fitted effect of over 60% in size; also: potency is read from the fitted curve at half-maximal effect; as to activity change, negative = inhibition: % is scaled to controls: 0 for no effect and ±100 for the full control effect
Summary of the method: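 Luminescence read-out: Nano-Glo HiBiT lytic signal from C-terminally HiBiT-tagged HLA-B in CRISPR-edited human myoblasts, plus CellTiter Glo ATP as viability counter screen. IFN-beta 4.0 ng/ml; 24 hrs treatment at 37 C, 5% CO2.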

[9] = molecular target: Catechol O-methyltransferase (Homo sapiens) (UniProt P21964); test: Confirmatory Screen for Target Class Profiling of Small Molecule Inhibitors of Methyltransferases (AID 1745852); settings: MTase-Glo luminescence, SAH detection, recombinant enzyme; measured here: COMT max response; stronger effect = lower value; as to activity change, negative = inhibition: % is scaled to controls: 0 for no effect and ±100 for the full control effect
Catechol O-methyltransferase (Homo sapiens), sequence (P21964 whole entry, looked up): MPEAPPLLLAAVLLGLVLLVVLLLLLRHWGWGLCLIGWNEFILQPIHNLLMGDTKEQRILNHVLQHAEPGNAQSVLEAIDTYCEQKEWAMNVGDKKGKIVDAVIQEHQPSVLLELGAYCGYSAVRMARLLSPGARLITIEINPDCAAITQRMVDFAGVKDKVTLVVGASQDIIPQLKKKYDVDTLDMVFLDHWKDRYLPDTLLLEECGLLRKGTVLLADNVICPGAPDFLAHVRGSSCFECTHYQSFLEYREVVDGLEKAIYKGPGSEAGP

[10] = molecular target: Guanidinoacetate N-methyltransferase (Homo sapiens) (UniProt Q14353); test: as above; settings: activity change, negative = inhibition: at 57.3 µM (top of the series) unless noted
[11] = molecular target: Nicotinamide N-methyltransferase (Homo sapiens) (UniProt P40261); test: as above; settings: MTase-Glo luminescence, SAH detection, recombinant enzyme; measured here: NNMT max response; stronger effect = lower value
Nicotinamide N-methyltransferase (Homo sapiens), sequence (P40261 whole entry, looked up): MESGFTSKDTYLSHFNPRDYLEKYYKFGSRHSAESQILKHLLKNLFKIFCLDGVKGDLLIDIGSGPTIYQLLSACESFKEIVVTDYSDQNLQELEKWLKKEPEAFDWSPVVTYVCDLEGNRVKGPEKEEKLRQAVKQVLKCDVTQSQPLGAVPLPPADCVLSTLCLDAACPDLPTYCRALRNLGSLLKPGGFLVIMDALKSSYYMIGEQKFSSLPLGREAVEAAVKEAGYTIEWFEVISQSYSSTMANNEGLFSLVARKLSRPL

[12] = molecular target: Phenylethanolamine N-methyltransferase (Homo sapiens) (UniProt P11086); test: as above; settings: MTase-Glo luminescence, SAH detection, recombinant enzyme; measured here: PNMT max response; stronger effect = lower value
Phenylethanolamine N-methyltransferase (Homo sapiens), sequence (P11086 whole entry, looked up): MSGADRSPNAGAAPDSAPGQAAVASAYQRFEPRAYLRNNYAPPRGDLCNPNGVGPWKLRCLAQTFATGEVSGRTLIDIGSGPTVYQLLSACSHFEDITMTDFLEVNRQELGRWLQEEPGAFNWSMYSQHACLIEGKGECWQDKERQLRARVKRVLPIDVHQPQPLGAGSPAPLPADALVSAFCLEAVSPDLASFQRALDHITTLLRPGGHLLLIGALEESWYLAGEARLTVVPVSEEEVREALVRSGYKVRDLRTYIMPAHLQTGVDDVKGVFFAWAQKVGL

[13] = molecular target: Cytochrome P450 2D6 (Homo sapiens) (UniProt P10635); test: Cytochrome P450 family 2 subfamily D member 6 (CYP2D6) small molecule antagonists: luciferase biochemical (cell-free) qHTS assay (AID 1645840; active = well fitted curve in the direction sought with a large enough effect in the repeat runs; an effect the other way counts as inactive or inconclusive)
Cytochrome P450 2D6 (Homo sapiens), sequence (P10635 whole entry, looked up): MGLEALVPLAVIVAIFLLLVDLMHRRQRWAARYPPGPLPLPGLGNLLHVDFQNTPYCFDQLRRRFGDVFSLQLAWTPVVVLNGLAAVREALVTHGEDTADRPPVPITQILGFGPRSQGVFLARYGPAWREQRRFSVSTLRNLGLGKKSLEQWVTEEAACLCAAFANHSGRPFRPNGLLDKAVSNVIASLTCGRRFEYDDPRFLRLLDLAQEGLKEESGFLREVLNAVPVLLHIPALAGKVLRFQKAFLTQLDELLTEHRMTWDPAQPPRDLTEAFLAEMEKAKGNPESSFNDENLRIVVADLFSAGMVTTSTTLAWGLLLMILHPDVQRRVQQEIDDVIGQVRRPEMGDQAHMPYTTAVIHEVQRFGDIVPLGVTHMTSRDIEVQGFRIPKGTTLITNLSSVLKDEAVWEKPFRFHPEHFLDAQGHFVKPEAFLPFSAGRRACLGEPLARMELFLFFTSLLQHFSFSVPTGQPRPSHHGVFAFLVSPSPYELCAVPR
Summary of the method: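 P450-Glo luminescent screen: recombinant CYP2D6 enzyme–proluciferin substrate mix preincubated with compound 10 min at room temperature, then NADPH regeneration added for 1 h at room temperature. Detection reagent added for 20 min; luciferin light read as relative luminescence units.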

SKOV3 = test: Primary qHTS to identify gynecologic anti-cancer compounds using libraries of approved drugs and bioactive compounds (AID 1345084); settings: Gynecologic cancer cell panel viability, ATPlite luminescence, 48 h; series mostly up to 57.5 µM; also: nearly all actives have a fitted effect of over 55% in size; also: potency is read from the fitted curve at half-maximal effect
Summary of the method: as §2

[14] = P-glycoprotein substrates identified in KB-8-5-11 adenocarcinoma cell line, qHTS therapeutic library screen (AID 1346987); also: potency is read from the fitted curve at half-maximal effect; nearly all actives have a fitted effect of over 65% in size
Summary of the method: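 KB-8-5-11: colchicine-selected sub-line of KB-3-1 over-expressing P-gp; assay medium lacked colchicine. 72 h drug exposure at 37 degree C, CellTiter-Glo.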

[15] = qHTS to identify inhibitors of the type 1 interferon - major histocompatibility complex class I in skeletal muscle: primary screen against the NCATS Mechanism Interrogation Plate v5.0 (MIPE) Libary (AID 1347411); also: nearly all actives have a fitted effect of over 65% in size; also: potency is read from the fitted curve at half-maximal effect;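 as to activity change, negative = inhibition: plate controls were vehicle for no effect and reference inhibitor for full effect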
Summary of the method: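 Immortalized human C25cl48 myoblasts with HiBit knocked into endogenous HLA-B*08:01 were stimulated with 4.0 ng/ml IFN-beta and exposed to compounds (11-point 1:3 titration, top 46 uM final) for 24 hrs at 37 C; HiBiT lytic luminescence measured.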

NIH3T3 = test: Cytotoxic Profiling of Annotated Libraries Using Quantitative High-Throughput Screening (AID 1296008); settings: Five cell lines viability, CellTiter-Glo ATP luminescence, 48-72 h; max response: stronger effect = lower value; also: nearly all actives have a fitted effect of over 60% in size; also: potency is read from the fitted curve at half-maximal effect; as to max response: % is scaled to controls: 0 for no effect and ±100 for the full control effect
Summary of the method: as §1

[16] = measured here: PEO1 parental Z-AUC

CNC(=O)c1cccc2cc(Oc3ccnc4cc(OCC5(N)CC5)c(OC)cc34)ccc12
Potency [1]: inactive
Potency [2]: 7.56 µM (active)
Z-AUC [3]: 0.323 (inactive)
Z-AUC [3, 16]: 0.465
Z-AUC ([3]; measured here: PEO4 Z-AUC): 0.47
Potency (CRL-7250): 4.61 µM (active)
outcome (HaCat [4]): inactive
outcome (HACAT [5]): inactive

C[C@@H](c1nc(-c2ccc(C#N)cc2)cs1)[C@](O)(Cn1cncn1)c1cc(F)ccc1F
Potency [1]: inactive
Potency [2]: 6.01 µM (active)
max response (CRL-7250): -34.3% (inactive)
outcome (HaCat [4]): inactive
outcome (HACAT [5]): inactive
Potency (PA-1): inactive

CC(C)(C)c1ccc(CNC(=S)NCc2ccc(NS(C)(=O)=O)c(F)c2)cc1
Potency [2]: 0.151 µM (active)
max response (CRL-7250): -28.3% (inactive)
max response (HaCat [4]): -44.1% (inactive)
Potency (PA-1): inactive

Cc1ccc(CCCO)c(NCc2ccc3nc(NCCCN4CCOCC4)n(Cc4nc(C)ccc4O)c3c2)c1
Potency [1]: inactive
Potency (CRL-7250): 23.1 µM (active)
max response (HaCat [4]): -12.2% (inactive)

CC(=O)N1c2ccc(-c3ccc(C(=O)O)cc3)cc2C(Nc2ccc(Cl)cc2)CC1C (stereo not drawn)
Potency [6]: 12.4 µM (active)
Potency [7]: 0.093 µM (active)

O=C(NCc1ccc(Oc2ccccc2)cc1)c1nc(-c2cc(Br)c(O)c(Br)c2)no1
Potency [7]: 8.29 µM (active)

CC1CCC2C(=CCC(O)C2(C)C)C1(C)Cc1c(O)cc(CO)c(C=O)c1O (stereo not drawn)
Potency [6]: 27.3 µM (active)

C[C@@H]1COCCN1c1cc(C2(S(C)(=N)=O)CC2)nc(-c2ccnc3[nH]ccc23)n1 (stereo partly drawn)
Potency [3]: 2.75 µM (active)

COc1cc2ncnc(Oc3cccc(NC(=O)Nc4cc(C(C)(C)C(F)(F)F)on4)c3)c2cc1OC
Potency ([8]; HiBiT): 24.9 µM (active)
activity change, negative = inhibition ([8]; Viability, at 45.9 µM (top of the series)): -21.3% (inactive)

COc1cc(N2CCOCC2)ccc1Nc1ncc(F)c(Nc2ccccc2NS(C)(=O)=O)n1
Potency [1]: inactive
Potency [2]: 2.13 µM (active)
activity [9]: -0.204%
activity change, negative = inhibition [10]: 2.81%
activity [11]: 3.16%
activity [12]: -0.832%
Potency (HaCat [4]): 7.31 µM (active)

C[C@@H](O[C@H]1OCCN(Cc2n[nH]nc2CN(C)C)[C@H]1c1ccc(F)cc1)c1cc(C(F)(F)F)cc(C(F)(F)F)c1
Potency [13]: 15.1 µM (active)
Potency [2]: 15.1 µM (active)
Potency (PA-1): inactive
Potency (SKOV3): inactive

COCCNCc1ccc(-c2cc3nccc(Oc4ccc(NC(=S)NC(=O)Cc5ccc(F)cc5)cc4F)c3s2)nc1
Potency [14]: 16.4 µM (active)
Potency [1]: inactive
Potency [15]: 8.29 µM (active)
Z-AUC [3]: 0.225 (inactive)
Z-AUC [3, 16]: -0.316
Z-AUC ([3]; measured here: PEO4 Z-AUC): 0.00247
Potency (NIH3T3): 6.51 µM (active)
Potency (PA-1): 31.6 µM (active)
Potency ([8]; HiBiT): 12.5 µM (active)
Potency ([8]; Viability): 11.1 µM (active)

Fc1ccccc1CNCc1ccc(-c2ccnc3[nH]ccc23)cc1
Potency [1]: inactive
Potency [13]: 0.477 µM (active)
Potency (PA-1): inactive
Potency (SKOV3): inactive

Cc1nc2ccc(C(=O)N3CCC4(CC3)CC(=O)c3c(cnn3C(C)C)C4)cc2[nH]1
Potency [15]: inactive
Z-AUC [3]: -0.421 (inactive)
Z-AUC [3, 16]: -0.389
Z-AUC ([3]; measured here: PEO4 Z-AUC): -0.0398
max response (HaCat [4]): -28.8% (inactive)
